Source: PubChem BioAssay
This is a sample that favours compounds with a hit; in the whole collection about 13% have one here.
Marburg entry inh = blocks Marburg virus binding to or entry into cells. Marburg virus pseudotyped entry inhibition, cell reporter. Potency, µM (top dose mostly 37.8 µM), hits mostly inhibitors. hit rate 1.8% among 300,000. AID 540276; calls by dose curve; tested in HEK293 cells
HCV inh = inhibitors of hepatitis C virus infection. Huh7.5.1 HCVcc-Cre infection, luciferase reporter, 44 h. Potency, µM (highest dose often 41.8 µM), actives largely listed as inhibitors. hit rate 3.4% among 340,000. AID 651820; active means well fitted inhibition curve with a large enough effect; inconclusive means small, poorly fitted or top-dose-only effect, or another doubt; inactive means no such curve, though single readings can be large or run the other way
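Seed cells (1,000/well) for 4 h; treat with compound and infect with HCVcc-Cre, moi about 0.5. Incubate 44 h, then detect luciferase activity.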
Shiga toxin inh = inhibitors of Shiga toxin in Vero cells; Vero cells, Shiga toxin protein synthesis inhibition reporter; inhibition, % at 38.7 µM; hit rate 9.2% among 290,000; AID 2315; in the data active means inhibition mostly above about 28%, no sharp cut-off; inactive means mostly below about 43%
FMDV antiviral = foot and mouth disease virus antiviral activity. FMDV antiviral cell-based qHTS. Potency, µM (highest dose often 57.9 µM), hits mostly inhibitors. hit rate 1.2% among 410,000. AID 1159524; calls by dose curve; tested in HEK293T cells; further: read-out not given here; nearly all actives have a fitted effect of over 45% in size
Lassa entry inh = inhibitors of Lassa virus binding or cell entry. hit rate 1.2% among 300,000. Potency, µM (highest dose often 37.9 µM), most hits filed as inhibitors. Lassa virus pseudotype entry inhibition, cell reporter. AID 540256; calls by dose curve; tested in HEK293 cells; further: nearly all actives have a fitted effect of over 50% in size
Cycloheximide cs = counter-screen hit for Shiga toxin inhibitors, cycloheximide; cell reporter, cycloheximide protein synthesis inhibition counterscreen; max response, %; hit rate 12% among 300,000; AID 2314; in the data active means max response mostly above about 13%, no sharp cut-off; inactive means mostly below about 14%; further: read at 38.3 µM for the half of the compounds with a filed dose
Numbers stand for hits; - = inactive; ? = inconclusive; . = no result given; ! = not confirmed by another sample.

SMILES	Marburg entry inh	HCV inh	Shiga toxin inh	FMDV antiviral	Lassa entry inh	Cycloheximide cs
CCOc1ccc(CNc2ccc(N3CCN(Cc4ccccc4)CC3)cc2)cc1	-	10µM	-	-	?	-
CCOC(=O)C1(CCOc2ccccc2)CCN(Cc2cccc(OC)c2)CC1	.	11.2µM	.	-	.	.
O=C(/C=C/Nc1ccc(F)cc1F)c1ccc(Br)cc1	?	-	.	-	7.1µM	.
O=C(CC1C(=O)NCCN1C/C=C/c1ccccc1)NCCCC1CCCC1 (stereo unspecified)	-	-	75	-	-	37
COc1ccc(NC(=O)c2c(C)oc3ccc(O)c(CN4CCCCCC4)c23)cc1	?	.	.	-	?	.
CC1CCCCN1CCNC(=O)C1CCN(S(=O)(=O)c2cccc3cccnc23)CC1 (stereo unspecified)	-	-	-	-	.	-
Cc1ccc(C(=O)CSc2ncnc3ccccc23)o1	?	-	110	-	?	26
CCn1cc(CN2CCN(Cc3ccsc3)C(CCO)C2)cn1 (stereo unspecified)	-	-	-	-	-	-
CCOC(=O)c1c(C=O)c(C)n(Cc2ccc(C)cc2)c1C	?	3.2µM	-	?	?	-
O=C1NC[C@H](CCCCN2C[C@H](Cc3ccccc3)N(CCC3CCCCC3)C(=O)C2=O)N(CCC2CCCCC2)C1=O	.	.	.	40µM	.	.
CCc1nc2ccccc2c(C(=O)OCc2nc3ccccc3c(=O)[nH]2)c1C	3.55µM	?	.	-	?	.
O=C(NCCS(=O)(=O)N1CCN(c2ccc(F)cc2)CC1)C(c1ccccc1)c1ccccc1	.	.	.	-	-	.
C=CCc1c(C)nc2ccc(C(=O)OCC)cc2c1Cl	?	-	41.0	-	?	-
CCOC(=O)c1sc(=NC(=O)c2cccc(Br)c2)n(C)c1C	-	-	-	-	?	20
O=C(NCCNCc1ccccc1)c1ccco1	-	-	.	-	-	.
CCN(CC)CCC(=O)N1C/C(=C/c2ccccc2)C(=O)/C(=C\c2ccccc2)C1	11µM	?	.	3.5µM	10µM	.
c1csc(-c2noc(COc3ccc4c(c3)CCCC4)n2)c1	?	-	89	-	?	41
Cc1cccc(C)c1NC(=O)CN(C)C(=O)CCc1nc2sc3c(c2c(=O)[nH]1)CCCC3	?	-	.	-	-	.
CC(C)c1ccc2[nH]c(O)c(N=NC(=O)c3cccc(S(=O)(=O)Nc4ccc(Cl)cc4)c3)c2c1	-	-	-	-	?	-
O=C(Nc1sc2c(c1-c1nc3ccccc3[nH]1)CCCC2)C1CCCC1	-	?	-	-	-	21.3
Cc1cc(NCc2ccccn2)n2ncc(-c3ccccc3)c2n1	?	2.8µM	70	-	?	44
CCOC(=O)N1CCC(NC(=O)c2ccc3c(c2)N(Cc2ccc(F)cc2)CCS3)CC1	-	17.8µM	-	?	.	-
O=C(c1sccc1Cl)N1CCN(Cc2ccc3c(c2)OCO3)CC1	-	?	-	-	-	-
Cc1ccccc1Cc1c(C)nc2c(C(=O)N3CCN(Cc4ccc5c(c4)OCO5)CC3)cnn2c1C	-	14µM	.	?	-	.
Cc1c(O)ccc2c(CN3CCN(C/C=C/c4ccccc4)CC3)cc(=O)oc12	8.9µM	11µM	-	?	?	-
SMILES	Marburg entry inh	HCV inh	Shiga toxin inh	FMDV antiviral	Lassa entry inh	Cycloheximide cs
Cc1ccc(O)c(N=NC2=C(O)CC(C)(C)CC2=O)c1	10µM	?	56	-	?	56
Cc1ccccc1CSCCNC(=O)Nc1ccccc1	.	-	-	-	.	15.1
COc1ccc(CNc2oc(COc3cccc(C)c3)nc2C#N)cc1	-	.	.	-	-	.
O=S(=O)(c1cccc(C(F)(F)F)c1)N1CCC(O)(c2cccnc2)CC1	-	-	-	-	-	-
Cc1ccc(-c2nc3ccc(C(=O)O)cc3nc2-c2ccc(C)cc2)cc1	-	-	-	-	-	-
Cc1cccc(/C=N\Nc2cn[nH]c(=O)c2Cl)c1	-	.	36	-	-	16
COc1ccc(OCc2cc(C(=O)N3CCN(CC4CC4)CC3)no2)c(Cl)c1	.	-	54.9	-	.	52.4
Cc1occc1C(=O)Nc1nnc(C(F)(F)F)s1	-	-	-	-	-	-
COc1ccc(-n2nnnc2SCC(=O)N2CCOCC2)cc1	.	-	-	-	.	-
O=C(NCc1cccc(Cl)c1)c1ccncc1	.	-	-	-	.	-
Cc1cnc(NC(=O)CSc2nnc(-c3ccccc3)o2)s1	?	-	44	-	-	41
CC1CCCN(C(=O)C2CCN(S(=O)(=O)c3cccs3)CC2)C1 (stereo unspecified)	-	-	.	-	-	.
